Lmaj promast: Leishmania major promastigote growth inhibition, primary screen. Leishmania major promastigotes, resazurin fluorescence viability. inhibition, % at 10 µM. hit rate 9% among 200,000; in the data active = inhibition above about 50%;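 also: promastigotes grown with compound for 44 hours at 28 °C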
ROMK mod: ROMK potassium channel modulators, primary screen, cell-based, thallium flux, MLSMR library | ATP-sensitive inward rectifier potassium channel 1 (Homo sapiens), P48048 | Tet-inducible ROMK, thallium flux fluorescence; actives lie on both sides | B-score at 10 µM | hit rate 2% among 130,000;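 active = signal ratio slope over the read window, or its plate-corrected B-score, at least 3 SD from the plate mean, either direction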;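 also: B-score of the F/F0 ratio slope over 7 to 12 s after thallium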
Target sequence (P48048 whole entry, looked up): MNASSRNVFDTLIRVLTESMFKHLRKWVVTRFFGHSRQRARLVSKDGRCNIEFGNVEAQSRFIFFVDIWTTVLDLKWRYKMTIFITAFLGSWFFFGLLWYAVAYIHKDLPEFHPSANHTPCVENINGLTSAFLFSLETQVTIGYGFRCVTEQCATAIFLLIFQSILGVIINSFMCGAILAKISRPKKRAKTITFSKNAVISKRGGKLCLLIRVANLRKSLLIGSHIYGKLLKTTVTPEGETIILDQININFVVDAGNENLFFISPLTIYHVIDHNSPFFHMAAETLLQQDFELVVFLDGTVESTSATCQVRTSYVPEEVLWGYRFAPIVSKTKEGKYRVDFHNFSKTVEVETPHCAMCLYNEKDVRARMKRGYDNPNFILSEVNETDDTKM
Insulin prom inh: inhibitors of insulin promoter-driven GFP, primary screen, imaging, TRM-6 cells (human fetal islet line), eGFP reporter, cell count. reporter expression induced with tamoxifen. inhibition, % at 2 µM. hit rate 0.9% among 130,000. AID 1273, 2008;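 active = inhibition above the mean plus 3 SD, with well images judged a real hit on visual review, cut at about 60% in these data, passing the limit was not always enough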
KCC2 mod: KCC2 cotransporter modulators, thallium flux, primary screen, cell-based, HEK293 KCC2, FluoZin-2 fluorescence, MLSMR | B-score of Tl+ flux slope (higher = more flux/activation; lower = inhibition) at 10 µM | Solute carrier family 12 member 5 (Homo sapiens), Q9H2X9 | KCC2 cells, thallium flux FluoZin-2 fluorescence | hit rate 2.2% among 190,000 | AID 1456, 2008;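 active = thallium flux slope and its plate-corrected score both differing from the plate sample mean at a set confidence after two filtering rounds, in either direction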;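 also: slope of fluorescence scaled to starting intensity during 10 to 20 s after thallium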
WT yeast gro inh: growth inhibition of WT strain, primary screen, mitochondrial fusion inhibitor project, WT and mutant strains, chemical genetic. mitochondrial fusion phenotypic screen. inhibition, % at 10 µM. hit rate 2.1% among 190,000. AID 1362, 2008; in the data active = inhibition above about 58%; tested in S. cerevisiae
Insulin prom up: insulin promoter activators in MIN6 cells, imaging, high-content screening, mouse beta cells; MIN6 insulin promoter-GFP reporter; active compounds read high; z-score at 5 µM; hit rate 0.3% among 190,000; AID 1625, 2009;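 active = z-score above 3 at 5 µM with at least 500 cells counted in the well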
An asterisk follows results filed as active; nt = no result given. An excerpt weighted towards active compounds, which were near 12% of everything screened.

SMILES	Lmaj promast	ROMK mod	Insulin prom inh	KCC2 mod	WT yeast gro inh	Insulin prom up
CC(c1ccccc1)N1CCN(C(=O)CCl)CC1 (stereo not given)	76*	-0.13	nt	-0.087	-1	-0.44
O=C(Cc1ccccc1F)Nc1nc(-c2cccs2)cs1	20	-1.4	-6	-1.9	2	-0.29
CC(C)N(C(=O)c1sc2cc([N+](=O)[O-])ccc2c1Cl)C(C)C	97*	nt	60	-0.81	0	1.2
O=c1[nH]c(-c2ccccn2)cc2ccccc12	-2	1.3	67*	-1.4	-9	0.38
Cc1ccc(C)c(N2CCN(C(=O)C3CCN(c4nc(C)cc(C)n4)CC3)CC2)c1	-4	nt	29	0.64	67*	0.71
CN1C2C=C(N(CCc3c[nH]c4ccccc34)C(=O)c3ccc(Cl)cc3)CC1CC2 (stereo not given)	101*	nt	-37	nt	22	nt
O=C(O)CSc1nnc(-c2ccncc2)n1CCc1ccccc1	0	1.2	nt	0.34	-7	0.59
CS/C(=N\NC(N)=O)c1ccccc1	48	0.033	21	1	-2	-0.56
CC1(C)CC(=O)C(C=Nc2ccc3[nH]ncc3c2)=C(O)C1	1	nt	9	nt	84*	0.19
CC(=O)Nc1ccc(S(=O)(=O)N(Cc2ccccc2)c2ccccc2)cc1	0	nt	nt	-0.37	-8	nt
O=c1c2ccccc2nnn1CSc1nnc(COc2ccc(Cl)cc2)n1Cc1ccco1	-8	0.25	-27	-1.6	6	1.2
CCSc1nc2ccccc2n1C(=O)c1ccc(S(=O)(=O)N2CCCCC2)cc1	6	nt	82*	1.3	nt	nt
CN(CC(O)COc1ccccc1F)C1CCCCC1 (stereo not given)	9	0.22	0	0.68	-2	-0.22
Cc1cc(N(C)/N=C/c2ccccc2O)nc(-c2ccccc2O)n1	-3	-0.51	-78	0.46	10	0.29
CCc1ccc(N=c2c([N+](=O)[O-])nn(-c3ccccc3)n2O)cc1	88*	-0.17	33	0.27	28	-0.61
Cc1cc(OCC(=O)NCCCN2CCOCC2)cc(C)c1Cl	71*	-0.3	nt	nt	nt	nt
COc1cc(/C=N/n2nnnc2N)ccc1OCc1c(C)no[n+]1[O-]	54*	nt	-25	-0.23	-7	-0.67
Cn1c(N=Nc2ccccc2)nc2ccccc21	53*	-0.33	42	-1.8	86*	-0.4
Cc1cc2c(cc1C)C(c1ccccc1Br)CC(=O)N2 (stereo not given)	99*	2.4	24	1.5	-3	0.46
CC(C)N1CCC(N2CCN(C3CCCC3)CC2CCO)CC1 (stereo not given)	-5	0.18	nt	0.25	10	0.04
Cc1ccc(Cl)cc1N(CC(=O)Nc1cccc(N(C)S(C)(=O)=O)c1)S(C)(=O)=O	3	-0.03	-124	-0.12	5	0.08
COc1ccc(C(CCc2ccc(C)o2)NC(=O)Nc2ccc(OC)cc2OC)cc1 (stereo not given)	25	nt	0	-0.04	21	-0.92
C=CCN(c1ccccc1OC)S(=O)(=O)c1cccc(C(=O)OCC(=O)c2c[nH]c3ccccc23)c1	97*	0.7	-30	0.22	5	1.1
O=S(=O)(c1ccc(F)cc1)c1nc(-c2ccco2)oc1Nc1ccccc1	3	-0.18	-52	2.4	35	-0.49
O=S(=O)(Nc1ccc(N2CCCCC2)cc1)c1cccs1	9	nt	nt	-0.65	2	-0.52
SMILES	Lmaj promast	ROMK mod	Insulin prom inh	KCC2 mod	WT yeast gro inh	Insulin prom up
C#Cc1ccc([C@H]2C=C(C(=O)Nc3ccccc3)O[C@@H](OCc3ccc(CO)cc3)C2)cc1	nt	nt	nt	0.99	nt	-0.87
CN1/C(=C\C(=O)Nc2ccc(F)cc2)C(C)(C)c2ccccc21	8	-0.093	18	-0.18	74*	-0.09
COc1ccc(CC(=O)N2CCN=C2SCc2cccc([N+](=O)[O-])c2)cc1	15	-0.023	-217	-1.4	19	-0.81
O=c1[nH]c(SCc2nc3ccccc3n2Cc2ccccc2)nc2ccccc12	5	1.6	nt	0.44	16	nt
CN(C)c1ccc(/C=N/NC(=O)CN(c2ccccc2Cl)S(C)(=O)=O)cc1Br	4	nt	-66	-0.82	-27	3.6*
Clc1cccc(C[n+]2cc(-c3ccccc3)n3c2CCC3)c1	99*	0.46	22	-0.38	-14	-0.1
Cc1cccc(C)c1NC(=O)Cn1nnc(-c2ccc(CN3CCC(C)CC3)cc2)n1	22	0.55	nt	-0.69	-5	-0.36
CCCCC(CC)CN1C(=O)/C(=C/c2ccncc2)SC1=S (stereo not given)	97*	-1.9	nt	0.16	25	0.98
CCCn1nnnc1SCC(=O)N1CCOCC1	-4	nt	83*	0.3	-10	-0.14
COc1ccc(N(C(=O)C(C)C)S(=O)(=O)c2cccc3cccnc23)cc1	50	0.093	-4	0.84	-11	0.05
COc1ccccc1N1CCN(C2CCN(S(=O)(=O)c3ccc(C)cc3)CC2)CC1	nt	nt	nt	0.14	nt	-0.25
Cc1ccccc1-n1c(=S)[nH]c2nc3c(cc2c1=O)COC(C)(C)C3	nt	1.8	nt	-1	nt	0.04
CCc1ccc(N(CC)C(=O)c2ccc3c(Cl)c4c(nc3c2)CCC4)cc1	32	0.063	35	-1	91*	0.78
CN(Cc1ccccc1)S(=O)(=O)c1ccc(S(=O)(=O)N(Cc2ccc(F)cc2)C2CCCC2)cc1	-5	0.16	23	-0.48	6	-1.2
Cc1ccc(C(=O)Nc2nc(COc3ccccc3)cs2)s1	0	nt	3	-3.1	21	-0.15
CN(C)CC/C=C1\c2ccccc2COc2ccccc21	100*	nt	-23	-0.46	-24	nt
COC(=O)c1sccc1NC(=S)N1CCN(c2ccccc2F)CC1	-4	nt	nt	0.34	-5	0.01
CC1Cn2c(nnc2-c2cc3ccccc3cc2O)S1 (stereo not given)	3	-0.76	-28	-0.34	15	2.4
Cc1cccc(NC(=S)NC2CC3CCC(C2)N3Cc2ccco2)c1C (stereo not given)	90*	nt	nt	-0.017	6	-0.66
Cc1ccc(-c2nnc(Nc3ccccc3)c3ccccc23)cc1S(=O)(=O)NCC1CCCO1 (stereo not given)	80*	nt	-31	-0.74	3	-0.25
COc1ccc(S(=O)(=O)n2nc(C)cc2C)c(C)c1C	50*	-1.4	7	nt	-2	-0.11
Fc1ccc(CCNC(=S)Nc2ccc(F)c(Cl)c2)cc1	12	0.52	nt	-2.8	77*	-0.38
CC(C)Oc1cccc(C(=O)C2CCCN(C(=O)c3ccoc3)C2)c1 (stereo not given)	-6	nt	nt	0.41	-7	-0.59
CCc1c(C)nc2cc(-c3ccc(OC)cc3)[nH]n2c1=O	58*	-0.015	-74	-2.7	7	nt
